Reference: ChEMBL document CHEMBL2218924, “A broad activity screen in support of a chemogenomic map for kinase signalling research and drug discovery” (Biochem J, 2013)

Tests used:
[1] = target: T1, Ephrin type-A receptor 3 (Homo sapiens) (UniProt P29320); conditions: at 10 µM
T1 sequence (whole entry): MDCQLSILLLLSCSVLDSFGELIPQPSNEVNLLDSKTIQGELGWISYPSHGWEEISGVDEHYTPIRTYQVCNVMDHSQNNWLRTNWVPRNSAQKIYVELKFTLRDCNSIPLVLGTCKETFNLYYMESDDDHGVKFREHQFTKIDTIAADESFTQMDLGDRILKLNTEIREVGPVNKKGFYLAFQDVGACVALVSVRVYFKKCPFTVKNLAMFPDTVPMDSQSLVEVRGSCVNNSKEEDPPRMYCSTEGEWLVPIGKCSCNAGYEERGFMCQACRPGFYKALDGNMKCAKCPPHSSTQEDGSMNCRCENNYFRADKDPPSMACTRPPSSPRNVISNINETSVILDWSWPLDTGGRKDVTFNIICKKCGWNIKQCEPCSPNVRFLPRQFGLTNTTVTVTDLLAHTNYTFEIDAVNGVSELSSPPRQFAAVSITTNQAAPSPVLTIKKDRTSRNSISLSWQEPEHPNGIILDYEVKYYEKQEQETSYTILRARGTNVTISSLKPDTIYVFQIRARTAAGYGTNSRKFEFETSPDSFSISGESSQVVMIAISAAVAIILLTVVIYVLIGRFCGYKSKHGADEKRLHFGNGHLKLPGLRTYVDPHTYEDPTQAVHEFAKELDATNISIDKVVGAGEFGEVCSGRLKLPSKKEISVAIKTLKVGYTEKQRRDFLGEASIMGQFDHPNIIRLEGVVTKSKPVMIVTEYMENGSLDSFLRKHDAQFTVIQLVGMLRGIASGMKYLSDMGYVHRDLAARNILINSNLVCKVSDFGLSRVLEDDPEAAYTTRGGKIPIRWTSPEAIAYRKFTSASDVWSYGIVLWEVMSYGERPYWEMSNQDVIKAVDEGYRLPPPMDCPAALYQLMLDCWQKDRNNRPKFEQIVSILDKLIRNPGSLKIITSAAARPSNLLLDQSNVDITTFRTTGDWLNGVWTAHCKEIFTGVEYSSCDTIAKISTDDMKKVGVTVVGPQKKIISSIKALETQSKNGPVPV

[2] = target: Ephrin type-A receptor 4 (Homo sapiens) (UniProt P54764); conditions: at 10 µM
Ephrin type-A receptor 4 (Homo sapiens), sequence (P54764 whole entry): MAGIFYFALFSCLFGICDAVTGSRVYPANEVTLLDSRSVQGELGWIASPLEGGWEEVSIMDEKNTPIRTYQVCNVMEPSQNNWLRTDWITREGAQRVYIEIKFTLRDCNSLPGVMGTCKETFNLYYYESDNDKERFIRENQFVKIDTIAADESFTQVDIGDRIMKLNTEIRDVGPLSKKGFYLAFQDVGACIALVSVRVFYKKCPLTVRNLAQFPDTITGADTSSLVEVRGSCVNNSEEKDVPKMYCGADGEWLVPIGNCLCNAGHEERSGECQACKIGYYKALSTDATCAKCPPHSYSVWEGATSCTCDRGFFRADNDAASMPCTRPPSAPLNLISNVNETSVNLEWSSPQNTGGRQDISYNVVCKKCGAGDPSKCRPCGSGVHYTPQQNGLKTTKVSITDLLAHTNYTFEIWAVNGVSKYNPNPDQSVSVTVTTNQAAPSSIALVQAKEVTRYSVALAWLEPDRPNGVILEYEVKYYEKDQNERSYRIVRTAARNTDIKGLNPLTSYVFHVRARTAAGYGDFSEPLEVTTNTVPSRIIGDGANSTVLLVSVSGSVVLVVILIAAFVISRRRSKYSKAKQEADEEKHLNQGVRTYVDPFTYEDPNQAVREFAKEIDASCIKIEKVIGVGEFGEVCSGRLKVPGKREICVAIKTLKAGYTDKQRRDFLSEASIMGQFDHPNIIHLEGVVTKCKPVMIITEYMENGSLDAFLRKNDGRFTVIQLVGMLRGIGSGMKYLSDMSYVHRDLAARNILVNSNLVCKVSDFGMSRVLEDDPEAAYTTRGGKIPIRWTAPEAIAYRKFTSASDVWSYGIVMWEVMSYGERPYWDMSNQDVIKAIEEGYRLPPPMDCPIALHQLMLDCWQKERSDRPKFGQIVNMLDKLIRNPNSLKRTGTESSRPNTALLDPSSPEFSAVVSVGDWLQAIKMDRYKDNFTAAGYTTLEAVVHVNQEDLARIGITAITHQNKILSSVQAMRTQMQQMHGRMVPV

[3] = target: Ephrin type-A receptor 5 (Homo sapiens) (UniProt P54756); conditions: at 1 µM
Ephrin type-A receptor 5 (Homo sapiens), sequence (P54756 whole entry): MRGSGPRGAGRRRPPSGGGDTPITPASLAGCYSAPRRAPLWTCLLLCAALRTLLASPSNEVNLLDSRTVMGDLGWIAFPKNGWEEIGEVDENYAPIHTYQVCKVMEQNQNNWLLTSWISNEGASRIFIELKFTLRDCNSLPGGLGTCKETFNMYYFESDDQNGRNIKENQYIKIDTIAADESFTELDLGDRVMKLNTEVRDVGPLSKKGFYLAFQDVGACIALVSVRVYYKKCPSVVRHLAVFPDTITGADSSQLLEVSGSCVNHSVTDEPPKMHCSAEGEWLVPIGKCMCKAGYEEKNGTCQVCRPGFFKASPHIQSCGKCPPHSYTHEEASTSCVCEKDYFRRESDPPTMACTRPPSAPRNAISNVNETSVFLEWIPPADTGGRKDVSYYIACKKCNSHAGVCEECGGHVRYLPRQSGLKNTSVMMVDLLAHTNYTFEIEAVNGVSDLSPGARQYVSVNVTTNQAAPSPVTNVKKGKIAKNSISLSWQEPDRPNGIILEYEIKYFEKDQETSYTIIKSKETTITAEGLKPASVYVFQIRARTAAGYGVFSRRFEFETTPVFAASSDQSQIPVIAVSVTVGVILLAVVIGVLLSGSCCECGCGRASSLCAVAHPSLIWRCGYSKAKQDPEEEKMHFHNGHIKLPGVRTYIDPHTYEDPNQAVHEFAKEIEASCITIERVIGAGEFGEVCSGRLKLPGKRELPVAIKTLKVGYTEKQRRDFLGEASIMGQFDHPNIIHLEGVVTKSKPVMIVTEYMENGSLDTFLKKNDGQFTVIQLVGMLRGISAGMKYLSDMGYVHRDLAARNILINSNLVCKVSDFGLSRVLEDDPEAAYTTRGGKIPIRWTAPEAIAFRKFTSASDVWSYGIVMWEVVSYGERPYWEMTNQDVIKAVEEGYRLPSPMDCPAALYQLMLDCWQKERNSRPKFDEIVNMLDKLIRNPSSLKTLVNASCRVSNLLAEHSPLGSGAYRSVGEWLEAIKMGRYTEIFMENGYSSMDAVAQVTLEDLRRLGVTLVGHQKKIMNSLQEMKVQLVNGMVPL

[4] = target: Ephrin type-A receptor 5 (Homo sapiens) (UniProt P54756); conditions: at 10 µM
[5] = target: T2, Ephrin type-A receptor 8 (Homo sapiens) (UniProt P29322); conditions: at 1 µM
T2 sequence (whole entry): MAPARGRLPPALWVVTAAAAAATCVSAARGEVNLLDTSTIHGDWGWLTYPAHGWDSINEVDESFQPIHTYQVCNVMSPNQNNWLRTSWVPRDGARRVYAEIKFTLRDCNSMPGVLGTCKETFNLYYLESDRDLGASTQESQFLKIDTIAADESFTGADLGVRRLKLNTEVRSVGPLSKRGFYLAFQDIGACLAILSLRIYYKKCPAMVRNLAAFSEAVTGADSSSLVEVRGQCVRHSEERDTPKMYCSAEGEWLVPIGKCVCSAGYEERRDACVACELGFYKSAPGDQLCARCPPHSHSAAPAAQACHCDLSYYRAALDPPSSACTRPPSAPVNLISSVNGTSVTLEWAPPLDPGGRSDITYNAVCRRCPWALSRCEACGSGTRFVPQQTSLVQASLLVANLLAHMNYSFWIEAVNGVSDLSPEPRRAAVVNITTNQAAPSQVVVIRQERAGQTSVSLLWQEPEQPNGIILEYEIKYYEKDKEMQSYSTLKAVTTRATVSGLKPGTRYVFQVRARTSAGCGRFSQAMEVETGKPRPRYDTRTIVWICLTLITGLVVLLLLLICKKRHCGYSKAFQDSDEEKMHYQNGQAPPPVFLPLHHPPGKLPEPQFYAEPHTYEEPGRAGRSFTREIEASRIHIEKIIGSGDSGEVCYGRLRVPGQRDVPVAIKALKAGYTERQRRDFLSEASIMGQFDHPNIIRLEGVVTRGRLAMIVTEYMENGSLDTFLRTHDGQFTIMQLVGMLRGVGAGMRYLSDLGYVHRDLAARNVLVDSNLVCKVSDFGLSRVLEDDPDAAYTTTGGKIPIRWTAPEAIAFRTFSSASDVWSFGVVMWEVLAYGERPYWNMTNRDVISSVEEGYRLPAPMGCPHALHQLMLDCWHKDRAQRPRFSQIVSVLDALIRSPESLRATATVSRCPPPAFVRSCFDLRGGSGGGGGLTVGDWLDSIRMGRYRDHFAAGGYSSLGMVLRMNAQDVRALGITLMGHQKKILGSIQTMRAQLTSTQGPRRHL

[6] = target: T2, Ephrin type-A receptor 8 (Homo sapiens); conditions: at 10 µM
[7] = target: T3, Ephrin type-B receptor 2 (Homo sapiens) (UniProt P29323); conditions: at 1 µM
T3 sequence (whole entry): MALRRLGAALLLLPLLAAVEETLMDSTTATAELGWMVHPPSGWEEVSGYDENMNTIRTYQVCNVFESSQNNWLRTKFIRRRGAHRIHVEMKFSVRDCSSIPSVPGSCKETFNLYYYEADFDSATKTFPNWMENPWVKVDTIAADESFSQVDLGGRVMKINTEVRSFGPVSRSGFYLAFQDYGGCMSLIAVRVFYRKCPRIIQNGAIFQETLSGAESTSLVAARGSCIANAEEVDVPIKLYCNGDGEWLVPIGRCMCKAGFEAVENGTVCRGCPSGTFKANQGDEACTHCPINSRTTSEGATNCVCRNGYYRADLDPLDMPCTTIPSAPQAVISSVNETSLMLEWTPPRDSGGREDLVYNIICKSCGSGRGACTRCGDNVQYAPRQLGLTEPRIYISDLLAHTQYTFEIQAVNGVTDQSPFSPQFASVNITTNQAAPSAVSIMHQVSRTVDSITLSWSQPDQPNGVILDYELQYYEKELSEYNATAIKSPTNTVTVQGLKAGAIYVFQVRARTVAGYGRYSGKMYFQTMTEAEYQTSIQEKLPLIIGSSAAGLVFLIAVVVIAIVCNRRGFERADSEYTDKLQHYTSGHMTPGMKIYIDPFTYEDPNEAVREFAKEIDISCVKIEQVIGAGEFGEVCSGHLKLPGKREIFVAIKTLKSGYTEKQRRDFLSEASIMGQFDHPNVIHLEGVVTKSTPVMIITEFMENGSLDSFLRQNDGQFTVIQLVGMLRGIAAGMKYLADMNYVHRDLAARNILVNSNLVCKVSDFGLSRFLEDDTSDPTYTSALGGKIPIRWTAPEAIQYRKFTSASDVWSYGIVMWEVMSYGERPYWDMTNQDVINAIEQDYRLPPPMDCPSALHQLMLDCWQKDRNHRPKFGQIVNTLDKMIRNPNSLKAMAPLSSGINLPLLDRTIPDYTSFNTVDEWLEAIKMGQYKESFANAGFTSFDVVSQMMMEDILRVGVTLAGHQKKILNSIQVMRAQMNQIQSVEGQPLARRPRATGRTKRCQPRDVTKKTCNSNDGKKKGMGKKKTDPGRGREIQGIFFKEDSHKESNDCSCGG

[8] = target: T3, Ephrin type-B receptor 2 (Homo sapiens); conditions: at 10 µM
[9] = target: T4, Ephrin type-B receptor 3 (Homo sapiens) (UniProt P54753); conditions: at 1 µM
T4 sequence (whole entry): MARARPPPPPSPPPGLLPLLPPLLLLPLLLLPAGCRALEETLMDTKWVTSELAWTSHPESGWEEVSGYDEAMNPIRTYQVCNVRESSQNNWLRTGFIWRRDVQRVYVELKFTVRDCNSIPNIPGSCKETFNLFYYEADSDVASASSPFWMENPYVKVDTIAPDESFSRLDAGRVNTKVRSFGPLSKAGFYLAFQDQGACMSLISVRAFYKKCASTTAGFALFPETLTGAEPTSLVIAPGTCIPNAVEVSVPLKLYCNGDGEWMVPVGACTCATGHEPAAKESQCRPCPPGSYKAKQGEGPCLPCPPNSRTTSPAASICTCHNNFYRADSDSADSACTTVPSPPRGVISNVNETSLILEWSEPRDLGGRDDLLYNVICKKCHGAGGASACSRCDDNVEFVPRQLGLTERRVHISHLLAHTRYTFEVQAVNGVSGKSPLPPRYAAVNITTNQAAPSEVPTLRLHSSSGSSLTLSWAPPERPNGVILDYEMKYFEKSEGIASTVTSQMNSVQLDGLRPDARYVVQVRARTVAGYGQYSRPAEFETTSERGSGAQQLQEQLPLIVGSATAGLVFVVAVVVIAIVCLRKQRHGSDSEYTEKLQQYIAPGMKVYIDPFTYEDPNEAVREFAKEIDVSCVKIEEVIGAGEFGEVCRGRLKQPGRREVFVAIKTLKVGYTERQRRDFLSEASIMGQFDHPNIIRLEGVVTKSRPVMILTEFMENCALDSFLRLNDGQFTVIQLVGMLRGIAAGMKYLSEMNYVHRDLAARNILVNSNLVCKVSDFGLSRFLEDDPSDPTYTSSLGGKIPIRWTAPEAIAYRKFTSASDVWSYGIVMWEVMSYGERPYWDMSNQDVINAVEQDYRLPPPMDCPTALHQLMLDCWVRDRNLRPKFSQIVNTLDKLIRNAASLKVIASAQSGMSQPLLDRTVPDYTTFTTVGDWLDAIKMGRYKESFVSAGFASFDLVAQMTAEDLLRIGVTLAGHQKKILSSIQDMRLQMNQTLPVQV

[10] = target: T4, Ephrin type-B receptor 3 (Homo sapiens); conditions: at 10 µM
[11] = target: T5, Ephrin type-B receptor 4 (Homo sapiens) (UniProt P54760); conditions: at 1 µM
T5 sequence (whole entry): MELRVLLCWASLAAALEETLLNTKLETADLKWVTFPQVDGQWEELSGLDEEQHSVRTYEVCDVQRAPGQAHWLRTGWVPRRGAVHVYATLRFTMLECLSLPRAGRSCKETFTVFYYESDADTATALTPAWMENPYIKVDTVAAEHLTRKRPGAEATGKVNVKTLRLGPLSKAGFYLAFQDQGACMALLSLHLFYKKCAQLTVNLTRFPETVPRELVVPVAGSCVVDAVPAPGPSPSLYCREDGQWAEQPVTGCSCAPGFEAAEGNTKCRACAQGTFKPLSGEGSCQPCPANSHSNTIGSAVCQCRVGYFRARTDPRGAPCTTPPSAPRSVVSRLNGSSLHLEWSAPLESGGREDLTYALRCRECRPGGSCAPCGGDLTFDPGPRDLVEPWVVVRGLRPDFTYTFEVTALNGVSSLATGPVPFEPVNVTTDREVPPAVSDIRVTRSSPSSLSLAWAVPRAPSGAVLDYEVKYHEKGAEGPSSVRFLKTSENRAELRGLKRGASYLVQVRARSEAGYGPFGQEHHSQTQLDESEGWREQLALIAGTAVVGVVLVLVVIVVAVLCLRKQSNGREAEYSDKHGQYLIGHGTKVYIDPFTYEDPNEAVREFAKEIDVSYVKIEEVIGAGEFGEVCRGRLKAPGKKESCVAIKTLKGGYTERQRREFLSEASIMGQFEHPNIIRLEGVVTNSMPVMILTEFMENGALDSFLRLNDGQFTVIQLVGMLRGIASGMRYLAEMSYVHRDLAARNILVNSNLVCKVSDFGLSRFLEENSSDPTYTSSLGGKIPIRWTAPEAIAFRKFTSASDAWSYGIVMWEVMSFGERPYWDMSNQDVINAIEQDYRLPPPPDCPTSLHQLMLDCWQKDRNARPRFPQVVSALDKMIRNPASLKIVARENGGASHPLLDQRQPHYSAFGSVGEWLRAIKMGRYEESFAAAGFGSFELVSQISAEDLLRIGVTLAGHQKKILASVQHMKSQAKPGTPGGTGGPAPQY

[12] = target: T5, Ephrin type-B receptor 4 (Homo sapiens); conditions: at 10 µM
[13] = target: Receptor tyrosine-protein kinase erbB-4 (Homo sapiens) (UniProt Q15303); conditions: at 10 µM
Receptor tyrosine-protein kinase erbB-4 (Homo sapiens), sequence (Q15303 whole entry): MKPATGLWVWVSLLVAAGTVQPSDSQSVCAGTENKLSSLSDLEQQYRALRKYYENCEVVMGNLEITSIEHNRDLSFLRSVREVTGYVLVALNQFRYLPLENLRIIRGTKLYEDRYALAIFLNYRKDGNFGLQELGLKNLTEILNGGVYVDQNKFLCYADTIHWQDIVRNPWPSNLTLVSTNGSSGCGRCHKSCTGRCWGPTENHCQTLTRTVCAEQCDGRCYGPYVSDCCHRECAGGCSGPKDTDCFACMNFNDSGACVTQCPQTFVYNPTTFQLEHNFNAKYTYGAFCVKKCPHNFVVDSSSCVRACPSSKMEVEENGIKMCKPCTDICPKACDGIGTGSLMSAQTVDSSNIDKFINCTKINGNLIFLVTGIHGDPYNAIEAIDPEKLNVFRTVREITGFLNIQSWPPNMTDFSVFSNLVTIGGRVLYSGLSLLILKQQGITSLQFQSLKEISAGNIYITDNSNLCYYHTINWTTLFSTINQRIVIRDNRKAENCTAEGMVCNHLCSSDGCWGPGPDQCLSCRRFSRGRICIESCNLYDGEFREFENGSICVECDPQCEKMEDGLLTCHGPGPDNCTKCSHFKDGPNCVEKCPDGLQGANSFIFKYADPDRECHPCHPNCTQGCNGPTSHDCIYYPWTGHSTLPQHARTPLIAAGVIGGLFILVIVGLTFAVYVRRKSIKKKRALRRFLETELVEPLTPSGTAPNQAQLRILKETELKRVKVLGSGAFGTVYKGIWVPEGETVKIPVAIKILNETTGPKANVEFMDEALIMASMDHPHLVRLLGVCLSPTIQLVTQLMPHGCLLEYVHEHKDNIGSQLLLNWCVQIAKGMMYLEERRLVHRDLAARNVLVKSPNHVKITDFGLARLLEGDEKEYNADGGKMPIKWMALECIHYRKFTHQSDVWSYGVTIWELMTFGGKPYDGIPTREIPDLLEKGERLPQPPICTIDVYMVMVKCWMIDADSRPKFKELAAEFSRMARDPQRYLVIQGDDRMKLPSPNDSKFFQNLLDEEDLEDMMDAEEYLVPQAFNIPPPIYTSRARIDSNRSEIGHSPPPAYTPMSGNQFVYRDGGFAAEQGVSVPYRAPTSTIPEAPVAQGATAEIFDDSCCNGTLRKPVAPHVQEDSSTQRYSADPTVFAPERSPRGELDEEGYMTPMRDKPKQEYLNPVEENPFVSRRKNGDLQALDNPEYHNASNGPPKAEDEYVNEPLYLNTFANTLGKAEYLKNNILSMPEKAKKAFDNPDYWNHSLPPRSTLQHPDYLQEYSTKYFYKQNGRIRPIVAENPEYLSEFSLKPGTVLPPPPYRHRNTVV

[14] = target: Focal adhesion kinase 1 (Homo sapiens) (UniProt Q05397); conditions: at 1 µM
Focal adhesion kinase 1 (Homo sapiens), sequence (Q05397 2-1052 limits assumed): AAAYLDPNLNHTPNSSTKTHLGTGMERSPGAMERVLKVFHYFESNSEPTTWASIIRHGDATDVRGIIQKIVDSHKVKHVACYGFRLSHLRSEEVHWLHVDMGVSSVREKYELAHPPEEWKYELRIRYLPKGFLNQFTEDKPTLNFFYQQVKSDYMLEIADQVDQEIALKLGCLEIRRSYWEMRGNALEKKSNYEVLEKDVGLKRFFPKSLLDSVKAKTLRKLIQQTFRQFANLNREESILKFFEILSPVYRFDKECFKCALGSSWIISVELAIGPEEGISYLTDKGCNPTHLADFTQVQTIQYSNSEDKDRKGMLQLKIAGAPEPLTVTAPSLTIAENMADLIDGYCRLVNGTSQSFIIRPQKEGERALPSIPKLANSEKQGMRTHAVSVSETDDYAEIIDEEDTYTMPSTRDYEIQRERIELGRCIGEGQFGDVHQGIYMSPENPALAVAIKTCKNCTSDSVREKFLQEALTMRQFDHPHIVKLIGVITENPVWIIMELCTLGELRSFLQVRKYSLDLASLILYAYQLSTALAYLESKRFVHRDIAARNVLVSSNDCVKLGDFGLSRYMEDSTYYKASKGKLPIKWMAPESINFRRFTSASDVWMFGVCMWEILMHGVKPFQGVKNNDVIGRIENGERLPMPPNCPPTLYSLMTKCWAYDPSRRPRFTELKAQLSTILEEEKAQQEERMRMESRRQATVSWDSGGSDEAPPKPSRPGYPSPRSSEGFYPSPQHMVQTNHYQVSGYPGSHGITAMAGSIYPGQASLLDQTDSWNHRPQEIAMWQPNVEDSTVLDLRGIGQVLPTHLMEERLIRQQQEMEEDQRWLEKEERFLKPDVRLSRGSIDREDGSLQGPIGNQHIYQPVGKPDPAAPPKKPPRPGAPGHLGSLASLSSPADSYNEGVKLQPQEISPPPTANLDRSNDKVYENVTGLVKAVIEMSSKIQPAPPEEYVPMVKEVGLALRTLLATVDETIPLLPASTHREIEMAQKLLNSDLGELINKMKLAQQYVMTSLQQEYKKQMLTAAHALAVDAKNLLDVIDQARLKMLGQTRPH

Structure (SMILES): CC(C)[C@H](CO)Nc1nc(Nc2cc(N)cc(Cl)c2)c2ncn(C(C)C)c2n1
- residual activity [1]: 52%
- residual activity [2]: 63%
- residual activity [3]: 86%
- residual activity [4]: 23%
- residual activity [5]: 93%
- residual activity [6]: 59%
- residual activity [7]: 92%
- residual activity [8]: 7%
- residual activity [9]: 92% (inactive)
- residual activity [10]: 116%
- residual activity [11]: 57%
- residual activity [12]: 6%
- residual activity [13]: 84%
- residual activity [14]: 42%
